Data published in PubChem BioAssay (EPA / NIEHS).
Values joined by “and” are separate entries in the source; they are usually repeats but may differ in a detail not shown here. Identical values can stand only once. Records with an inconclusive call do not appear. Where a structure was tested more than once in an assay, its records may differ in their call. Active and inactive are the calls of the source. How the source made its calls: active means hit-call score of the fitted dose curve at least 0.9, where 1 is the maximum; inconclusive means response in the unintended direction; inactive means score below 0.9. Where a SMILES comes first, the peptide text is derived from it. [ ]: non-standard residue; d: D form. Orn = NCCC[C@H](N)C(=O)O

Columns and labels:
[1] = TOX21_p53_BLA_p2_viability: Viability Assessment in the Tox21 HCT-116 p53 Agonism Beta-lactamase Assay, Phase 2 (AID 2283591);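 further: actives lower the ATP signal meaning cytotoxicity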
Method in brief: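 HCT116 p53-bla cells, 4000/well, dosed after 5 h plating (217-fold dilution of DMSO stocks) and incubated 16 h at 37C. Viability taken as cellular ATP by CellTiter-Glo luminescence after 30 min RT; signal loss marks cytotoxicity.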

[2] = biological target: Cellular tumor antigen p53 (Homo sapiens) (UniProt P04637); experiment: TOX21_p53_BLA_p2_ratio: Tox21 HCT-116 p53 Agonism Beta-lactamase Assay, Ratio, Phase 2 (AID 2283592)
Sequence of Cellular tumor antigen p53 (Homo sapiens) (P04637 whole entry, looked up): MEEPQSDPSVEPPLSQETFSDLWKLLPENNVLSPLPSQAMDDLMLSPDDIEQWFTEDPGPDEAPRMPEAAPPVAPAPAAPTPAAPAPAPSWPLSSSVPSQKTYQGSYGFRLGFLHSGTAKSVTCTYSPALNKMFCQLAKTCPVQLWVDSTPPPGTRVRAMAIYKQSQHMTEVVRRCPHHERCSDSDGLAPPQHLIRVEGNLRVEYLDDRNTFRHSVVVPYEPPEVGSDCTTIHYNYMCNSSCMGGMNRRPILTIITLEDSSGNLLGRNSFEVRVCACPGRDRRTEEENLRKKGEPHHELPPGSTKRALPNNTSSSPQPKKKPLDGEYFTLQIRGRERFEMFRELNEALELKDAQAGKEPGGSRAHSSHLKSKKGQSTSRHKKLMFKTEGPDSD
Method in brief: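 First, HCT116 reporter cells settle for 5 h at 37C. Next, DMSO compound solutions are pinned in (217-fold dilution) and left 16 h. Finally, CCF4-AM substrate is loaded 2 h at room temperature and the 460/530 nm ratio read.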

[3] = TOX21_p53_BLA_p3_viability: Viability Assessment in the Tox21 HCT-116 p53 Agonism Beta-lactamase Assay, Phase 3 (AID 2283593);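 further: cells exposed to compound for 16 h before reading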
Method in brief: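 HCT116 cells, 4000/well, dosed 5 h after plating by pin transfer (217-fold dilution from DMSO stock) and incubated 16 h at 37C, 5% CO2. Viability read as ATP luminescence with CellTiter-Glo after 30 min at room temperature.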

[4] = biological target: Cellular tumor antigen p53 (Homo sapiens) (UniProt P04637); experiment: TOX21_p53_BLA_p3_ratio: Tox21 HCT-116 p53 Agonism Beta-lactamase Assay, Ratio, Phase 3 (AID 2283596)
Method in brief: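 Cells were seeded at 4000/well, rested 5 h at 37C, then dosed with DMSO compound solutions (217-fold dilution) for 16 h. CCF4-AM substrate was loaded for 2 h at room temperature, and the 460/530 nm emission ratio was fitted for gain of signal versus DMSO.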

[5] = TOX21_p53_BLA_p4_viability: Viability Assessment in the Tox21 HCT-116 p53 Agonism Beta-lactamase Assay, Phase 4 (AID 2283597);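 further: hits lower the luminescence signal meaning cytotoxicity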
Method in brief: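 4000 HCT116 cells per well; 5 h attachment; compounds from DMSO, 217-fold dilution; 16 h at 37C. Then CCF4-AM, 2 h RT, followed by CellTiter-Glo, 30 min RT, luminescence. Decrease = cytotoxicity.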

[6] = biological target: Cellular tumor antigen p53 (Homo sapiens) (UniProt P04637); experiment: TOX21_p53_BLA_p5_ratio: Tox21 HCT-116 p53 Agonism Beta-lactamase Assay, Ratio, Phase 5 (AID 2283599)
Method in brief: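 HCT-116 p53-bla cells (4000/well) plated 5 h, dosed with compound (217-fold DMSO dilution) for 16 h at 37 C; CCF4-AM substrate 2 h at room temperature. Activity is the 460/530 nm emission ratio (405 nm excitation), fitted in gain-of-signal direction versus DMSO.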

[7] = TOX21_p53_BLA_p5_viability: Viability Assessment in the Tox21 HCT-116 p53 Agonism Beta-lactamase Assay, Phase 5 (AID 2283600)
Method in brief: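 Decreased CellTiter-Glo luminescence denotes lost viability. Exposure: 16 h at 37C, 5% CO2, with compounds from DMSO stocks diluted 217-fold in wells of 4000 cells.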

[8] = biological target: Cellular tumor antigen p53 (Homo sapiens) (UniProt P04637); experiment: TOX21_p53_BLA_p4_ratio: Tox21 HCT-116 p53 Agonism Beta-lactamase Assay, Ratio, Phase 4 (AID 2283601)
Method in brief: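 HCT-116 p53 beta-lactamase reporter cells (4000/well) preincubated 5 h, then compound (217-fold dilution of DMSO stock) for 16 h at 37C. CCF4-AM substrate added 2 h at room temperature; 460/530 nm emission ratio fitted upward versus DMSO.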

Measured: AC50

OC[C@H]1O[C@@H](O[C@H]2[C@H](O)[C@@H](O)C(O)O[C@@H]2CO)[C@H](O)[C@@H](O)[C@@H]1O (stereo not given in full)
inactive: [1] | [2] | [3] | [4] | [5] | [6] | [7]

CC(C)C(=O)OCC(=O)[C@@]12O[C@H](C3CCCCC3)O[C@@H]1C[C@H]1[C@@H]3CCC4=CC(=O)C=C[C@]4(C)[C@H]3[C@@H](O)C[C@@]12C
inactive: [1] | [2] | [3] | [4] | [5] | [6] | [7]

Cc1ccsc1C(=CCCN1CCC[C@@H](C(=O)O)C1)c1sccc1C
inactive: [1] | [2] | [3] | [4] | [5] | [6] | [7]

CC(CO)(CO)C(=O)O
inactive: [1] | [2] | [3] | [4] | [5] | [6] | [7]

O=C1CCCCO1
inactive: [1] | [2] | [3] | [4] | [5] | [6] | [7]

CO[C@@]12[C@H](COC(N)=O)C3=C(C(=O)C(C)=C(N)C3=O)N1C[C@@H]1N[C@@H]12
active: [1] 33.2 µM | [2] 7.59 µM | [3] 29.5 µM | [4] 3.24 µM | [6] 6.3 µM | [7] 34.4 µM | [8] 20.8 µM
inactive: [5]

Clc1ccc(Cn2c(CN3CCCC3)nc3ccccc32)cc1
inactive: [1] | [2] | [3] | [4] | [5] | [6] | [7]

CCCOC(C(=O)OC1CCN(C)CC1)(c1ccccc1)c1ccccc1
inactive: [1] | [2] | [3] | [4] | [5] | [6] | [7]

CC(=O)OC(C)C[N+](C)(C)C (stereo not given)
inactive: [1] | [2] | [3] | [4] | [5] | [6] | [7]

Nc1ccc(F)cc1F
inactive: [1] | [2] | [3] | [4] | [5] | [6] | [7]

CC(C)(C)c1cc(CO)cc(C(C)(C)C)c1O
inactive: [1] | [2] | [3] | [4] | [5] | [6] | [7]

CC(C)[C@H](N)C(=O)OCC(CO)OCn1cnc2c(=O)[nH]c(N)nc21 (stereo not given in full)
inactive: [1] | [2] | [3] | [4] | [5] | [6] | [7]

O=S(c1cc(Cl)cc(Cl)c1O)c1cc(Cl)cc(Cl)c1O
inactive: [1] | [3] | [5] | [6] | [7]
active: [2] 16.2 µM | [4] 6.85 µM | [8] 15.1 µM

N/C(=N\N=Cc1ccc(Cl)cc1)NN=Cc1ccc(Cl)cc1
inactive: [1] | [2] | [5] | [6] | [7]
active: [3] 42.7 µM | [4] 37.6 µM

CC(C)=CCC/C(C)=C/CC/C(C)=C/CC/C(C)=C/CC1=C(C)C(=O)c2ccccc2C1=O
inactive: [1] | [2] | [3] | [4] | [5] | [6] | [7]

CC(CNC1CCCCC1)OC(=O)c1ccccc1 (stereo not given)
inactive: [1] | [2] | [3] | [4] | [5] | [6] | [7]

CC(C)OC(=O)CCCCC(=O)OC(C)C
inactive: [1] | [3] | [4] | [5] | [7]
active: [2] 60.5 µM | [6] 71.9 µM | [8] 69 µM

CC1=CC[C@H](CC=O)C1(C)C
inactive: [1] | [2] | [3] | [4] | [5] | [6]

C=CCn1c(=O)n(CC=C)c(=O)n(CC=C)c1=O
inactive: [1] | [2] | [3] | [4] | [5] | [6] | [7]

CC(S)C(=O)NCC(=O)O (stereo not given)
inactive: [1] | [2] | [3] | [4] | [5] | [6] | [7]

CO/N=C(\C(=O)N[C@@H]1C(=O)N2C(C(=O)O)=C(CSC(=O)c3ccco3)CS[C@H]12)c1csc(N)n1
inactive: [1] | [2] | [3] | [4] | [5] | [6] | [7]

COCCCC/C(=N\OCCN)c1ccc(C(F)(F)F)cc1
inactive: [1] | [2] | [3] | [4] | [5] | [6] | [7] | [8]

CC(=O)Nc1ccc(C=NNC(N)=S)cc1
inactive: [1] | [2] | [3] | [4] | [5] | [6]

CCC(=O)c1ccc(O)cc1
inactive: [1] | [2] | [3] | [4] | [5] | [6] | [7]

CC(=O)Oc1ccc(C(c2ccc(OC(C)=O)cc2)c2ccccn2)cc1
inactive: [1] | [3] | [6] | [7] | [8]
active: [2] 11.4 µM and 2.16 µM | [4] 1.55 µM and 3.98 µM | [5] 1.4 µM and 2.68 µM | [6] 1.18 µM | [8] 5.22 µM

COc1ccc2c(c1)OC(C)(C)C(c1ccccc1)C2c1ccc(OCCN2CCCC2)cc1 (stereo not given)
inactive: [1] | [2]
active: [3] 35.3 µM | [4] 43.8 µM | [5] 43.5 µM | [6] 36.7 µM | [7] 33.5 µM

CC=C(C)C#N
inactive: [1] | [2] | [3] | [4] | [5] | [6] | [7]

CCOC(=O)c1cc(-c2ccccc2)nc2ccc(C)cc12
inactive: [1] | [2] | [3] | [4] | [5] | [6] | [7]

O=c1cc(CO)occ1O
inactive: [1] | [2] | [3] | [4] | [5] | [6] | [7]

CC(C)c1ccc2oc3nc(N)c(C(=O)O)cc3c(=O)c2c1
inactive: [1] | [2] | [3] | [4] | [5] | [6] | [7]

CCCCCCCCOc1ccc(C(=O)O)cc1
active: [3] 45.7 µM | [4] 79.4 µM
inactive: [1] | [2] | [5] | [6] | [7]

CC(=O)[C@@]1(O)CC[C@H]2[C@@H]3C=C(Cl)C4=CC(=O)CC[C@]4(C)[C@H]3CC[C@@]21C
active: [2] 37 µM | [5] 23 µM | [6] 37.9 µM | [8] 37.8 µM
inactive: [1] | [3] | [4] | [7]

Cc1cccc(CN2CCN(C(c3ccccc3)c3ccc(Cl)cc3)CC2)c1 (stereo not given)
inactive: [1] | [2] | [3] | [4] | [5] | [6] | [7]

CC(=O)OC(OC(C)=O)c1ccc([N+](=O)[O-])o1
active: [1] 74.3 µM | [3] 74.1 µM | [5] 74.8 µM | [7] 88 µM
inactive: [2] | [4] | [6] | [8]

O=C1[C@H]2CCCC[C@H]2C(=O)N1CCCCN1CCN(c2nsc3ccccc23)CC1
inactive: [1] | [2] | [3] | [4] | [5] | [6] | [7]

C[N+]1([O-])CCOCC1
inactive: [1] | [2] | [3] | [4] | [5] | [6] | [7] | [8]

CC(C)(C)NCC(O)CSc1nc(-c2ccc(C(N)=O)s2)cs1 (stereo not given)
inactive: [1] | [2] | [3] | [4] | [5] | [6] | [7] | [8]

CC(=O)O[C@H]1CC[C@@]2(C)C(=CC[C@H]3[C@@H]4CC[C@H](C(C)=O)[C@@]4(C)CC[C@@H]32)C1
inactive: [1] | [2] | [3] | [4] | [5] | [6] | [7] | [8]

O=S(=O)(O)c1ccc(O)cc1
inactive: [1] | [2] | [3] | [4] | [5] | [6] | [7] | [8]

O=C(O)c1cc(=O)c2c3nc4ccccc4oc-3cc(=O)c2[nH]1
inactive: [1] | [2] | [3] | [4] | [5] | [6] | [7] | [8]

C#C[C@]1(OC(C)=O)CC[C@H]2[C@@H]3CCC4=C/C(=N/O)CC[C@@H]4[C@H]3CC[C@@]21CC
active: [1] 37.2 µM | [2] 40.4 µM | [3] 38.7 µM | [4] 42.8 µM | [5] 38.2 µM | [6] 40.6 µM | [7] 37.1 µM | [8] 39.5 µM

CC1=CC(C)(C)Nc2ccccc21
inactive: [1] | [2] | [3] | [4] | [5] | [6] | [7] | [8]

[O]=[Bi]
inactive: [1] | [2] | [3] | [4] | [5] | [6] | [7] | [8]

C/C=C1\NC(=O)[C@H]2CSSCC/C=C/[C@H](CC(=O)N[C@H](C(C)C)C(=O)N2)OC(=O)C(C(C)C)NC1=O (stereo not given in full)
active: [1] 1.46 µM | [2] 0.00463 µM | [3] 1.87 µM | [4] 4.57 µM | [5] 0.735 µM | [6] 11.4 µM | [7] 2.56 µM | [8] 7.21 µM

CC(C)C[C@@H]1NC(=O)[C@H](CCCN)NC(=O)[C@H](C(C)C)NC(=O)[C@@H]2CCCN2C(=O)[C@@H](Cc2ccccc2)NC(=O)[C@H](CC(C)C)NC(=O)[C@H](CCCN)NC(=O)[C@H](C(C)C)NC(=O)[C@@H]2CCCN2C(=O)[C@@H](Cc2ccccc2)NC1=O (cyclo(V[Orn]L[dF]PV[Orn]L[dF]P))
inactive: [2] | [4] | [6]
active: [1] 8.09 µM | [3] 5.88 µM | [5] 5.84 µM | [7] 4.51 µM | [8] 2.35 µM

CC(=O)Oc1ccc(C2(c3ccc(OC(C)=O)cc3)Oc3ccccc3NC2=O)cc1
active: [2] 2.17 µM | [6] 6.63 µM
inactive: [1] | [3] | [4] | [5] | [7] | [8]
